Test results reported in PubChem BioAssay (NCATS).
Records with an inconclusive call do not appear. A call without a number means that no potency is given here. Activity calls are given as the source filed them. Unless noted, the call rests on the fitted dose curve; in most records, active means well fitted curve in the direction sought with a large enough effect; inconclusive means small, poorly fitted or top-dose-only effect, or another doubt; inactive means no such curve, though single readings can be large; an effect the other way counts as inactive or inconclusive.

Assays:
[1] = qHTS Assay for Identification of Small Molecule Inducers of Hypoxia Response (AID 2120; active means well fitted curve in the direction sought with a large enough effect in the signal ratio, with a control signal flat, not every such curve was filed as active; the % refers to the signal ratio)
In short: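 HRE-bla ME-180 cells in Opti-MEM with 0.5% dialyzed FBS, pre-plated 4-5 h, then compound titration for 17 h at 37 degrees Celsius. CCF4 loaded 2.5 h at room temperature; 460/530 nm ratio gave %Activity and AC50 for induction.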

[2] = qHTS for differential inhibitors of proliferation of Plasmodium falciparum line D10 (AID 1877);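 further: parasites grown with compound for 72 h before DNA staining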; further: potency means the concentration at half of the fitted maximal effect
[3] = qHTS for differential inhibitors of proliferation of Plasmodium falciparum line W2 (AID 1883); conditions: Potency: Plasmodium falciparum W2 proliferation inhibition;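 further: potency means the concentration at half of the fitted maximal effect; parasites grown with compound for 72 h before lysis and staining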
[4] = target: Ferritin light chain (Equus caballus) (UniProt P02791); experiment: qHTS Validation Assay for Identification of Novel General Anesthetics (AID 2323); further: series mostly up to about 77 µM
Ferritin light chain (Equus caballus), sequence (P02791 2-175 limits assumed): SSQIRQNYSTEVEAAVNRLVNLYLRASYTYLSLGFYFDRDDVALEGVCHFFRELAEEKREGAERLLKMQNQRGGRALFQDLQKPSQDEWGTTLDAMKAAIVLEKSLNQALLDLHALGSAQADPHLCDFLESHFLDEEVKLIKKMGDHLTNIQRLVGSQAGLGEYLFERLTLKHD
In short: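 Normalized fluorescence response, scaled between free 1-AMA and 1-AMA/apoferritin complex, fitted to a four-parameter Hill equation for concentration-effect values. Binding mix: 10 uM horse-spleen apoferritin, 50% saturated 1-AMA in PBS; read 380/535 nm after 10 min.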

[5] = target: ATP-dependent DNA helicase Q1 (Homo sapiens) (UniProt P46063); experiment: qHTS Validation Assay for Inhibitors of RecQ-Like Dna Helicase 1 (RECQ1) (AID 2353)
ATP-dependent DNA helicase Q1 (Homo sapiens), sequence (P46063 whole entry, looked up): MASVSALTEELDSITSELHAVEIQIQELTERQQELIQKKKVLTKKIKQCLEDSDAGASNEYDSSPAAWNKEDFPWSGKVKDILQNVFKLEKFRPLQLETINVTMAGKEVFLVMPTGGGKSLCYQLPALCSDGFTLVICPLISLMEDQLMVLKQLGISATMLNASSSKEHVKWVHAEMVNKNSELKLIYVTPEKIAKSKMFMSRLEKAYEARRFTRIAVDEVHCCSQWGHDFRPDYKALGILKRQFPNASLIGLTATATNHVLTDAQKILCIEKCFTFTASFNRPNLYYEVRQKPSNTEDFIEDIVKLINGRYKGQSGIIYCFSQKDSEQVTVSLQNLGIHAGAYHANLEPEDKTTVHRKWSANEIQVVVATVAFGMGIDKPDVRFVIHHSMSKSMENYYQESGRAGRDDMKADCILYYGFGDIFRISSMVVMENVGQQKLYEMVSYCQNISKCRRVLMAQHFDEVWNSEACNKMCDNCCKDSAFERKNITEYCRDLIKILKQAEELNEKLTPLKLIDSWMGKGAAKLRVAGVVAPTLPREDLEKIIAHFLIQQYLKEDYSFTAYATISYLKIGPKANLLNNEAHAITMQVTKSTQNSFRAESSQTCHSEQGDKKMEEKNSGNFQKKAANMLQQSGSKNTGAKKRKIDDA
In short: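 50 nM RECQ1T1 preincubated 15 min with compound in Tris pH 8.0 buffer with MgCl2, DTT, Tween-20 and 2.5 ug/ml poly(dI-dC); started with 200 nM TAMRA/BHQ-2 forked duplex and 2 mM ATP. Unwinding read as fluorescence (525/598 nm), two reads 2 h apart.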

[6] = target: RecQ-like DNA helicase BLM (Homo sapiens) (UniProt P54132); experiment: qHTS Validation Assay for Inhibitors of Bloom's syndrome helicase (BLM) (AID 2364)
RecQ-like DNA helicase BLM (Homo sapiens), sequence (P54132 whole entry, looked up): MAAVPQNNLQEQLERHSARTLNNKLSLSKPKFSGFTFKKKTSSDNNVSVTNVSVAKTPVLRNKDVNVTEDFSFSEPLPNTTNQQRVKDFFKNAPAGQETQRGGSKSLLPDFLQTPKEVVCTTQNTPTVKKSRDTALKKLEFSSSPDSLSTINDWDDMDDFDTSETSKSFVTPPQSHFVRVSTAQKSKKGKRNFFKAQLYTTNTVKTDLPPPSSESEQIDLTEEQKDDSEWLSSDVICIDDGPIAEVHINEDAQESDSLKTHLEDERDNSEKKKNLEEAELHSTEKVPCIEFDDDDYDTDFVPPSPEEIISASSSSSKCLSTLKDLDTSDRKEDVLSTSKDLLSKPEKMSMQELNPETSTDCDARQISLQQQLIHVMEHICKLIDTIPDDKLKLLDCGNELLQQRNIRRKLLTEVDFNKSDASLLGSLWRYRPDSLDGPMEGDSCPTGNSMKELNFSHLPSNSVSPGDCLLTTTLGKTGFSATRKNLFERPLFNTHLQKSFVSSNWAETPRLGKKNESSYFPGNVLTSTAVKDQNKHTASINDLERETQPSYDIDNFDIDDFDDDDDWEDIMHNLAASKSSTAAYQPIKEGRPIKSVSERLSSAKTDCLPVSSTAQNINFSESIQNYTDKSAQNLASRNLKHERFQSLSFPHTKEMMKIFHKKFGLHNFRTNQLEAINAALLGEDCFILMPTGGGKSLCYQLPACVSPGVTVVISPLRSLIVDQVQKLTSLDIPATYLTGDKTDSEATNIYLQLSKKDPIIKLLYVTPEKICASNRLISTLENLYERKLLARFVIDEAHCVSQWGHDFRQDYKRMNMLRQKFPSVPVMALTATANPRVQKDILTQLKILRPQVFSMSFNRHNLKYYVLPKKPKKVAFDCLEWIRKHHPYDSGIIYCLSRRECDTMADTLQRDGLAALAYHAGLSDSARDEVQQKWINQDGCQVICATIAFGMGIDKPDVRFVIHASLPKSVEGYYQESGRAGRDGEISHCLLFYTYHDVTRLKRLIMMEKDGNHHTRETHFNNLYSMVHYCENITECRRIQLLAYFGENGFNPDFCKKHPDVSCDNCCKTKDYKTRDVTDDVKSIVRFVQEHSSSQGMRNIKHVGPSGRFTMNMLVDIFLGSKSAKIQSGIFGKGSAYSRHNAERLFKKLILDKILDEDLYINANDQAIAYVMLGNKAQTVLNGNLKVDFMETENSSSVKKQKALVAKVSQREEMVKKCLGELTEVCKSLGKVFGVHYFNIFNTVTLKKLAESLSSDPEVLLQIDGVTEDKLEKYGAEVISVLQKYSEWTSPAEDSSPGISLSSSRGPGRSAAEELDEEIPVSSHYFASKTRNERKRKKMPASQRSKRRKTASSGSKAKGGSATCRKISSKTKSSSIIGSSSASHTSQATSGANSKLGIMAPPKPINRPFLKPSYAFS
In short: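 Forked 20-bp duplex substrate (200 nM, TAMRA/BHQ-2) plus 2 mM ATP added after 15 min compound preincubation with 50 nM enzyme, pH 8.0, poly(dI-dC) 2.5 ug/ml. Strand separation followed by fluorescence (525/598 nm) over 2 h, normalized to enzyme-free and DMSO controls.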

[7] = qHTS Assay for Modulators of Human Peripheral Myelin Protein 22 (PMP22) Expression/Activity (AID 1967; active means well fitted curve in the direction sought with a large enough effect in the signal ratio; the % refers to the signal ratio)
In short: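 Engineered MSC80 cells, Pmp22-promoter green and EF-alpha red luciferase reporters; 24h compound treatment at 37 °C. Concentration-response fits on green, red and ratio signals, each overlap-corrected, with %Activity normalized to untreated wells.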

[8] = qHTS for differential inhibitors of proliferation of Plasmodium falciparum line HB3 (AID 1886); conditions: Potency: Plasmodium falciparum HB3 proliferation inhibition;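 further: potency means the concentration at half of the fitted maximal effect; parasites grown with compound for 72 h before SYBR Green readout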

In the case of `ClCC1CO1` (centres undefined), the outcome [1] is reported as “inactive”.

With `Clc1ccccc1Cl` the outcome [1] was “inactive”.

For `COc1ccc2c(c1)C13CCCCC1C(C2)N(C)CC3` (centres undefined), the Potency [2] was “inactive”, the Potency [3] was 0.891 µM (active) and the outcome [4] was “inactive”. The Potency [5] was “inactive” and the Potency [6] was “inactive”.

In the case of `Oc1cc(Cl)c(Cl)cc1Cl`, the outcome [1] is reported as “inactive”.

With `C[C@H]1CCC[C@H](O)CCCCCc2cc(O)cc(O)c2C(=O)O1` the outcome [1] was “inactive”.

For `O=Cc1ccco1`, the outcome [1] was “inactive”.

With `c1ccc2c(N3CCNCC3)cccc2c1` the Potency [2] was 10 µM (active), the Potency [3] was 7.94 µM (active) and the outcome [4] was “inactive”. For the same compound, the Potency [6] was “inactive”.

With `Cc1sc2ccccc2c1CC1=NCCN1` the Potency [3] was 8.91 µM (active), the outcome [7] was “inactive” and the outcome [4] was “inactive”. The Potency [5] was “inactive” and the Potency [6] was “inactive”.

In the case of `COC(=O)N1CCN(C(=O)Cc2ccc(Cl)c(Cl)c2)C(CN2CCCC2)C1` (centres undefined), the Potency [3] is reported as 2.82 µM (active) and the outcome [4] is reported as “inactive”.

In the case of `C=CCN=C=S`, the outcome [1] is reported as “inactive”.

In the case of `Clc1cc(I)cc(Cl)c1NC1=NCCN1`, the Potency [3] is reported as 14.1 µM (active), the outcome [7] is reported as “inactive” and the outcome [4] is reported as “inactive”. For the same compound, the Potency [5] was “inactive”.

With `O=C/C=C/c1ccccc1` the outcome [1] was “inactive”.

For `CCCCCl`, the outcome [1] was “inactive”.

In the case of `ClC(Cl)(Cl)Cl`, the outcome [1] is reported as “inactive”.

For `COc1ccc2c(c1)[C@@]13CCCC[C@H]1[C@@H](C2)NCC3`, the Potency [3] was 1.12 µM (active), the Potency [8] was 11.2 µM (active) and the outcome [4] was “inactive”. For the same compound, the Potency [6] was “inactive”.

In the case of `CC(C)Nc1ccc(Nc2ccccc2)cc1`, the outcome [1] is reported as “inactive”.
